According to PubChem BioAssay (NCATS):
Inconclusive results are not listed. Unmarked numbers belong to inactive results. Activity calls are given as the source filed them. Calls follow the shape of the dose curve; as a rule, active = well fitted curve in the direction sought with a large enough effect; inconclusive = small, poorly fitted or top-dose-only effect, or another doubt; inactive = no such curve, though single readings can be large; an effect the other way counts as inactive or inconclusive.

Assay: Confirmatory screen NINDS Rhodamine qHTS for Zika virus inhibitors (AID 1347161); also: nearly all actives have a fitted effect of over 60% in size; also: potency is read from the fitted curve at half-maximal effect;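 as to activity change, negative = inhibition: purified Zika NS2B-NS3 protease with linked NS2B cofactor domain and Rhodamine110 peptide substrate; plate controls were no-inhibitor control for no effect and no-enzyme control for full effect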
Conditions: purified enzyme assay, Rhodamine110 substrate fluorescence, 15 min; series mostly up to 64.7 µM; activity change, negative = inhibition: at the top concentration
How it was run: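 Purified NS2B-NS3 protease with the NS2B hydrophilic domain joined by a flexible linker (25 nM) in 10 mM Tris-HCl pH 8.0, 0.01% Tween 20, preincubated 15 min at RT with compound; Rhodamine110 peptide substrate 1.5 µM; fluorescence change over 15 min; 4-parameter Hill fit.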

Row | SMILES | Potency | activity change, negative = inhibition
1 | O=C(O)[C@@H]1[C@H]2C[C@H]3c4[nH]c5ccccc5c4CCN3C[C@@H]2CC[C@@H]1O | 12.4 µM (active) | 
2 | CN1C[C@@H]2C[C@H]1CN2c1cc2c(cc1F)c(=O)c(C(=O)O)cn2C1CC1 |  | -30.5%
3 | COc1ccccc1Oc1c(NS(=O)(=O)c2ccc(C(C)(C)C)cc2)nc(-c2ncccn2)nc1OCCO |  | -25.3% [at 114 µM]
4 | O=C(O)Cn1c(C(=O)Nc2nc(-c3ccccc3Cl)cs2)cc2ccccc21 | 3.93 µM (active) | 

Assay: Vero cells viability qHTS for Zika virus inhibitors (AID 1347167); also: % is scaled to controls: 0 for no effect and ±100 for the full control effect
Conditions: cytotoxicity counter-screen (Zika); series mostly up to 45.9 µM; activity change, negative = cytotoxicity: at the top concentration
How it was run: (§1)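 To flag cytotoxic protease inhibitors, viability is measured by ATP-dependent luminescence (CellTiter Glo) after cells attached overnight receive compound for 24 to 48 hours in DMEM with 4% FBS.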

Row | SMILES | activity change, negative = cytotoxicity
5 | O=C(O)[C@@H]1[C@H]2C[C@H]3c4[nH]c5ccccc5c4CCN3C[C@@H]2CC[C@@H]1O | -3.61%
6 | CN1C[C@@H]2C[C@H]1CN2c1cc2c(cc1F)c(=O)c(C(=O)O)cn2C1CC1 | -6.91% [at 26.9 µM]
7 | O=C(O)Cn1c(C(=O)Nc2nc(-c3ccccc3Cl)cs2)cc2ccccc21 | -3.62%

Assay: HepG2 cells viability qHTS for Zika virus inhibitors (AID 1347168); also: % is scaled to controls: 0 for no effect and ±100 for the full control effect
Conditions: Zika counter-screen; series mostly up to 45.9 µM; activity change, negative = cytotoxicity: at the top concentration
How it was run: as §1

Row | SMILES | activity change, negative = cytotoxicity
8 | O=C(O)[C@@H]1[C@H]2C[C@H]3c4[nH]c5ccccc5c4CCN3C[C@@H]2CC[C@@H]1O | 2.36%
9 | CN1C[C@@H]2C[C@H]1CN2c1cc2c(cc1F)c(=O)c(C(=O)O)cn2C1CC1 | -0.0193% [at 26.9 µM]
10 | O=C(O)Cn1c(C(=O)Nc2nc(-c3ccccc3Cl)cs2)cc2ccccc21 | 6.94%

Assay: Tertiary RLuc qRT-PCR qHTS assay for Zika virus inhibitors (AID 1347169); also: top concentration of the series differs between compounds; % is scaled to controls: 0 for no effect and ±100 for the full control effect; nearly all actives have a fitted effect of over 55% in size
Conditions: infected Vero cells, reporter luminescence, 48-72 h; series mostly up to 45.9 µM; activity change, negative = inhibition: at the top concentration
How it was run: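 Vero, 1,000 cells/well, o/n 37 C; cpd pinned in DMSO; ZIKV-RLuc Cambodian, MOI 1-2, 48-72 h 37 C; live-cell RLuc substrate, lum read at 1-1.5 h.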

Row | SMILES | activity change, negative = inhibition
11 | O=C(O)[C@@H]1[C@H]2C[C@H]3c4[nH]c5ccccc5c4CCN3C[C@@H]2CC[C@@H]1O | -7.27%
12 | CN1C[C@@H]2C[C@H]1CN2c1cc2c(cc1F)c(=O)c(C(=O)O)cn2C1CC1 | 10.1% [at 26.6 µM]
13 | COc1ccccc1Oc1c(NS(=O)(=O)c2ccc(C(C)(C)C)cc2)nc(-c2ncccn2)nc1OCCO | 14.1% [at 1.74 µM]
14 | O=C(O)Cn1c(C(=O)Nc2nc(-c3ccccc3Cl)cs2)cc2ccccc21 | -13.3%
